ChEMBL document CHEMBL1961873, “Compounds: GSK PKIS; Assays: Nanosyn kinase panel” (2012)

What was measured:
[1] = molecular target: RAF proto-oncogene serine/threonine-protein kinase (Homo sapiens) (UniProt P04049); conditions: at 1 µM;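 further: values are the mean percent inhibition of CRAF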
[2] = molecular target: T1, Interleukin-1 receptor-associated kinase 4 (Homo sapiens) (UniProt Q9NWZ3); conditions: at 0.1 µM
T1 sequence (whole entry): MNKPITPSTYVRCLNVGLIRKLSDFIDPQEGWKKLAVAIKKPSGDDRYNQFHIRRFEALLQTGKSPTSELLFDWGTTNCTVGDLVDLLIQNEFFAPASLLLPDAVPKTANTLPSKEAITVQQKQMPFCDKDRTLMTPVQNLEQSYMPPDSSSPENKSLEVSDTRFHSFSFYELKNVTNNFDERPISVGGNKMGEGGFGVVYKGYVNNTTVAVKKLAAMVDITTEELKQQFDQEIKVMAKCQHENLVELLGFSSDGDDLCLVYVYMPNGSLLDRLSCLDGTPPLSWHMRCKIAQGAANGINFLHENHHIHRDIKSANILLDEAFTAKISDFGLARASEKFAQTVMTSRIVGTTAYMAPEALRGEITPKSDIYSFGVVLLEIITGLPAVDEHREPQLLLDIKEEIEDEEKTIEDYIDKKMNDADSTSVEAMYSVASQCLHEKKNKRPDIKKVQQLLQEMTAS

[3] = molecular target: T1, Interleukin-1 receptor-associated kinase 4 (Homo sapiens); conditions: at 1 µM
[4] = molecular target: Leucine-rich repeat serine/threonine-protein kinase 2 (Homo sapiens) (UniProt Q5S007); conditions: at 0.1 µM
[5] = molecular target: Leucine-rich repeat serine/threonine-protein kinase 2 (Homo sapiens) (UniProt Q5S007); conditions: at 1 µM
[6] = test system: Leucine-rich repeat serine/threonine-protein kinase 2 (Homo sapiens), Q5S007 [G2019S]; conditions: at 0.1 µM
[7] = test system: Leucine-rich repeat serine/threonine-protein kinase 2 (Homo sapiens), Q5S007 [G2019S]; conditions: at 1 µM

Sequence of Leucine-rich repeat serine/threonine-protein kinase 2 (Homo sapiens) (Q5S007 whole entry): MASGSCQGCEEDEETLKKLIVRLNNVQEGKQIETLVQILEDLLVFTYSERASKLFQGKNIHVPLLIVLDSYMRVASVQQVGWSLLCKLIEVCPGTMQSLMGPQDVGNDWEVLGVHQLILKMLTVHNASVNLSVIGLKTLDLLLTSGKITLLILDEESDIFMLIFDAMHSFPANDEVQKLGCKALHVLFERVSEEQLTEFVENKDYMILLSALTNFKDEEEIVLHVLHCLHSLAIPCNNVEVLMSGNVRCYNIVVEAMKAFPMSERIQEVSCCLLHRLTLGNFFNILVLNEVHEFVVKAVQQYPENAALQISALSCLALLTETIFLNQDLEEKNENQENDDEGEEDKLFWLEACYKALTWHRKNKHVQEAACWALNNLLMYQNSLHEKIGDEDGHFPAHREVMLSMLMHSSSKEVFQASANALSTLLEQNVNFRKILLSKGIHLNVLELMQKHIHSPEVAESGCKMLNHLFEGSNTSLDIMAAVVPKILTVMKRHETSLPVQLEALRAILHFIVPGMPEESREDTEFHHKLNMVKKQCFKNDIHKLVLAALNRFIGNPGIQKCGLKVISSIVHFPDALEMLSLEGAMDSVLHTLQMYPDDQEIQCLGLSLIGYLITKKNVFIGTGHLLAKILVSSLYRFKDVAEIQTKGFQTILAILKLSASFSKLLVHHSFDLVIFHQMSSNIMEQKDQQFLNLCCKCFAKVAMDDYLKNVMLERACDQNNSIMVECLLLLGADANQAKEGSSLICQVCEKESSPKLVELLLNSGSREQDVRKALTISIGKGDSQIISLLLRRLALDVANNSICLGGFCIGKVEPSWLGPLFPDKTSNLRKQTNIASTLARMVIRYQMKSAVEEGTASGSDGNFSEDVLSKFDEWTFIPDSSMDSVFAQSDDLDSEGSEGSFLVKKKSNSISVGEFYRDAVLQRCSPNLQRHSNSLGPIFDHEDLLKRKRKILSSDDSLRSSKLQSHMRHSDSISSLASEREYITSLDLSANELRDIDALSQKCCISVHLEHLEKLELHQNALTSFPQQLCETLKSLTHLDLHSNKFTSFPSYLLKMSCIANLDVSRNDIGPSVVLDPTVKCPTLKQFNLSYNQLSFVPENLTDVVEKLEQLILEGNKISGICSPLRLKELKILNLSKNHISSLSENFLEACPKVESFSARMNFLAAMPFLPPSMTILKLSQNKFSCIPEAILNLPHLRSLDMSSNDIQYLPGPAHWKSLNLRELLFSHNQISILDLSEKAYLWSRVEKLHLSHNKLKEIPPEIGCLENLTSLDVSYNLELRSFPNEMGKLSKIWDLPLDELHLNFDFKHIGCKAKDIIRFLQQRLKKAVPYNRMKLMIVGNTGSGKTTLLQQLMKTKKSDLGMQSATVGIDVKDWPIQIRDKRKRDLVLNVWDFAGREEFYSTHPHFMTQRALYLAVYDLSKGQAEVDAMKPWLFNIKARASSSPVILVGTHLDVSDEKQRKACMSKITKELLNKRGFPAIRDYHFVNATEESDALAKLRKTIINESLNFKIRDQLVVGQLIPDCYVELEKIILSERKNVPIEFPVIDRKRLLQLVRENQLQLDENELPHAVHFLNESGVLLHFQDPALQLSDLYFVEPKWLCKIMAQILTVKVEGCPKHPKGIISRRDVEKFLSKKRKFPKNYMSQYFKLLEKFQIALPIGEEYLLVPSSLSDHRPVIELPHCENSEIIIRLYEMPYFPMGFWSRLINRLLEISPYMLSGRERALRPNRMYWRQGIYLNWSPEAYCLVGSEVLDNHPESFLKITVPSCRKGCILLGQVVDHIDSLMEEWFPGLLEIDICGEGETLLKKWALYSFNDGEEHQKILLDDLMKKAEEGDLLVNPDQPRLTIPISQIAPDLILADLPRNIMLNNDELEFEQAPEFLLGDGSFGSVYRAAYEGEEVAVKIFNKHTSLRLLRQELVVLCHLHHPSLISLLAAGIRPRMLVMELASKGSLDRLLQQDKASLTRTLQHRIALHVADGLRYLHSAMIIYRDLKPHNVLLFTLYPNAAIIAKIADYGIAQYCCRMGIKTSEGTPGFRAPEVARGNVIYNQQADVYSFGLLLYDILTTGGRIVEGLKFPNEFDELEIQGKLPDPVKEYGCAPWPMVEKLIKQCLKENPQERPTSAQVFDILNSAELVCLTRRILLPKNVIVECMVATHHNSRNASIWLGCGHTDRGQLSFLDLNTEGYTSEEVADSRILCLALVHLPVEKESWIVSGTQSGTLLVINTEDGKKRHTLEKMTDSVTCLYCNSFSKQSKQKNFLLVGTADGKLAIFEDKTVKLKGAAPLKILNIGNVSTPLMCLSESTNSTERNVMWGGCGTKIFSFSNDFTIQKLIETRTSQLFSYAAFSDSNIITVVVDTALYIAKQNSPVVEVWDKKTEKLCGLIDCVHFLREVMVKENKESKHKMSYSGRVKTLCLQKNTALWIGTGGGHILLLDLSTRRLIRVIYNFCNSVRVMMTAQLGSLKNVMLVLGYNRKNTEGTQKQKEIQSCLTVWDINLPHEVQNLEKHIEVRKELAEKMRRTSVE
Sequence of Leucine-rich repeat serine/threonine-protein kinase 2 (Homo sapiens), Q5S007 [G2019S] (Q5S007 whole entry G2019S): as the sequence (Q5S007 whole entry) above, with G2019S counted along it
Sequence of RAF proto-oncogene serine/threonine-protein kinase (Homo sapiens) (P04049 whole entry): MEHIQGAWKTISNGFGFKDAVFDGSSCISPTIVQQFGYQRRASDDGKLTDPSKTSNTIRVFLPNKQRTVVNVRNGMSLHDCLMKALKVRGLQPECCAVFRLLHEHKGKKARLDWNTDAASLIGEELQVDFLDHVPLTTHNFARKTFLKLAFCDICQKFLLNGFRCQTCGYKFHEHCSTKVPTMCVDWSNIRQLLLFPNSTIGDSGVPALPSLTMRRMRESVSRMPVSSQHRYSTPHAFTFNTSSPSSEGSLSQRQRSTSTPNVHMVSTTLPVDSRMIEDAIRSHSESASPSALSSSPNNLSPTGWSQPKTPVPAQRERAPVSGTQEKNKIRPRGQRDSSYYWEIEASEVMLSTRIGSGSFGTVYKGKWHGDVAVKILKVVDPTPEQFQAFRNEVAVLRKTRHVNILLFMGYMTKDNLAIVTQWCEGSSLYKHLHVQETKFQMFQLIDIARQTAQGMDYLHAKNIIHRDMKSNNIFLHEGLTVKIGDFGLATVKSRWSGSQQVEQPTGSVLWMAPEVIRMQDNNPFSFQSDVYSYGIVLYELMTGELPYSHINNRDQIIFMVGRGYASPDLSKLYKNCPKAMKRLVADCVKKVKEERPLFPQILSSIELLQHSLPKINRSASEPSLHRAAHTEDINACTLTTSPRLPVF

| Structure (SMILES) | inhibition [1] | inhibition [2] | inhibition [3] | inhibition [4] | inhibition [5] | inhibition [6] | inhibition [7] |
| --- | --- | --- | --- | --- | --- | --- | --- |
| CNC(=O)c1cccc(C#Cc2cncnc2Nc2ccc(OCc3cccc(F)c3)c(Cl)c2)c1 | -1.34% | -3.89% | 0.26% | 0.02% | 3.48% | -1.1% | 3.49% |
| COc1ccc(-c2cc(-c3c[nH]nc3-c3ccccn3)ccn2)cc1 | 0.07% | -2.78% | 2.03% | 2.47% | 7.04% | 4.82% | 7.48% |
| COc1ccc(-c2nn3ncccc3c2-c2ccnc(Nc3ccc4c(c3)OCCO4)n2)cc1 | -7.5% | -0.42% | -0.94% | 7.1% | 11.4% | 6.14% | 10.2% |
| Clc1ccc(-c2nn3ncccc3c2-c2ccnc(Nc3ccccc3)n2)cc1 | -3.34% | -3.75% | 1.51% | 1.23% | 5.86% | 3.01% | 8.26% |
| Fc1ccc(-c2nn3ncccc3c2-c2ccnc(Nc3ccc4c(c3)OCCO4)n2)cc1 | -0.33% | 2.79% | 2.18% | 3.63% | 7.64% | 2.59% | 6.75% |
| CNC(=O)c1cc(-c2ccc(F)cc2)cc(-c2ccc(S(=O)(=O)N3CCCC3)cc2)c1N | -2.71% | 0.68% | 1.45% | 1.42% | 2.9% | 4.27% | 5.64% |
| CS(=O)(=O)CCNCc1coc(-c2ccc3ncnc(Nc4ccc(OCc5ccccc5)cc4)c3c2)c1 | 2.03% | 1.8% | 2.23% | 0.86% | 5.65% | 1.72% | 5.71% |
| CC(=O)NCc1cccc(C#Cc2cncnc2Nc2ccc(OCc3cccc(F)c3)c(Cl)c2)c1 | -4.04% | 2.92% | 0.5% | 0.41% | 7.51% | 2.36% | 7.6% |
| CCOc1ccc2c(-c3ccnc(Nc4cccc(C(F)(F)F)c4)n3)cnn2n1 | -1.21% | 0.16% | 1.01% | 3.4% | 6.76% | 4.61% | 10.4% |
| COc1ccc(-c2oc3ncnc(N)c3c2-c2ccc(NC(=O)Nc3cc(C(F)(F)F)ccc3F)cc2)cc1 | 5.86% | -1.07% | 2.91% | 6.22% | 15% | 5.81% | 16.8% |
| CN1CCC(n2cnc(-c3ccc(F)cc3)c2-c2ccnc(Nc3ccccc3)n2)CC1 | -0.18% | 1.95% | 1.28% | 1.16% | 3.05% | 1.22% | 5.12% |
| Fc1ccc(-c2cc(-c3c[nH]nc3-c3ccccn3)ccn2)cc1 | -1.83% | 2.71% | 1.76% | 2.24% | 5.28% | 3.03% | 4.92% |
| COc1cc(/C=N/Nc2ncnc3[nH]ncc23)ccc1O | 6.28% | -2.65% | 4.43% | 5.72% | 17.5% | 10% | 45.2% |
| Nc1ncc(-c2cccc(S(N)(=O)=O)c2)c2scc(-c3ccc(F)c(Cl)c3)c12 | -4.88% | 1.66% | 2.08% | 10.2% | 45.8% | 11.7% | 51.2% |
| CCc1nn2ncccc2c1-c1ccnc(NC2CC2)n1 | -3.3% | 1.42% | 1.5% | 0.11% | 4.02% | 1.77% | 4.72% |
| Fc1cccc(COc2ccc(Nc3ncnc4sc(-c5ccco5)cc34)cc2Cl)c1 | 0.89% | 0.84% | 1.26% | 3.64% | 6.42% | 5.67% | 9.11% |
| CCn1c(-c2nonc2N)nc2cnc(Oc3cccc(NC(=O)c4ccc(N(C)C)cc4)c3)cc21 | -4.15% | 0.85% | 0.95% | 2.37% | 6.56% | 5.49% | 27.4% |

| Structure (SMILES) | inhibition [1] | inhibition [2] | inhibition [3] | inhibition [4] | inhibition [5] | inhibition [6] | inhibition [7] |
| --- | --- | --- | --- | --- | --- | --- | --- |
| c1ccc(COc2ccc(Nc3ncnc4ccc(-c5ccco5)cc34)cc2)cc1 | 6.05% | 0.92% | 1.06% | 4.27% | 3.99% | 3.97% | 1.89% |
| COC(=O)Nc1nc2ccc(S(=O)(=O)c3ccc(NC(=O)Nc4cc(C(F)(F)F)ccc4F)cc3)cc2[nH]1 | -2.68% | 2.19% | 1.11% | 4.08% | 3.21% | 2.36% | 6.79% |
| COc1cc(Nc2nccc(Nc3ccc4c(C)n[nH]c4c3)n2)cc(OC)c1OC | -9.69% | -1.6% | 6.36% | 9.84% | 17.6% | 10.8% | 43.7% |
| CCN1CCC(CC(=O)Nc2n[nH]c3nnc(-c4cccc(F)c4F)cc23)CC1 | 10.2% | 0.45% | 1.11% | 2.47% | 4.14% | 2.58% | 4.75% |
| CN1CCC(n2cnc(-c3ccc(F)cc3)c2-c2ccnc(N)n2)CC1 | -4.14% | 3.88% | 0.94% | 0.66% | 1.74% | 1.6% | 9.24% |
| CCN(CC)S(=O)(=O)c1ccc(OC)c(Nc2ncc(-c3ccccc3)o2)c1 | -0.65% | 0.75% | 0.8% | 2.62% | 5.16% | 1.76% | 9.32% |
| NC(=O)c1sc(-n2cnc3ccc(C(F)(F)F)cc32)cc1OCc1ccccc1Br | -3.37% | 0.72% | 1.61% | 1.61% | 6.09% | 2.3% | 12.8% |
| COc1cc2ncn(-c3cc(OCc4ccccc4C(F)(F)F)c(C(=O)N(C)C)s3)c2cc1OC | -3.66% | 2.2% | -0.25% | 2.7% | 15.2% | 1.6% | 16.7% |
| COC(=O)c1sc(-n2cnc3cc(OC)c(OC)cc32)cc1OCc1ccccc1C(F)(F)F | 3.19% | -0.1% | 1.88% | 4.15% | 10.7% | 4.24% | 19.4% |
| CCn1c(-c2nonc2N)nc2ccccc21 | 2.78% | -0.13% | 1.55% | 6.41% | 8.23% | 5% | 13.7% |
| CNC(=O)c1cncc(/C=C/c2ccccc2Cl)c1 | -3.13% | -1.64% | 0.01% | 3.2% | 4.57% | 1.78% | 6.07% |
| CN(C)CCOc1ccc(-c2nc(-c3ccncc3)c(-c3ccc4c(c3)CC/C4=N\O)[nH]2)cc1 | 69.9% | -2.04% | 2.08% | 2.63% | 6.56% | 2.57% | 9.36% |
| COc1ccc(CNC(=O)c2ccc(-c3cc(-c4nnc(C)o4)ccc3C)cc2)cc1 | -4.44% | 0.85% | 1.98% | 3.51% | 10.8% | 5.52% | 9.35% |
| COc1ccc(-c2cc3c(N)ncnc3o2)cc1 | -0.66% | -0.28% | 0.08% | 0.9% | 3.63% | 1.45% | 2.82% |
| CCCN1CCC(c2ccc(Nc3nc(Nc4cc(F)ccc4C(N)=O)c4cc[nH]c4n3)c(OC)c2)CC1 | 17.1% | 3.12% | 3.69% | 85.5% | 89.7% | 79.9% | 64.4% |
| Fc1ccc(-c2nn3ccccc3c2-c2ccncc2)cc1 | -9.31% | 2.69% | 0.14% | 1.66% | 3.74% | 1.38% | 4.57% |
